# Laboratory results reported in publication PMC11062922 (Nature Chemical Biology, 2023).
# Where two headings read alike, the source gives them in different places.
# Experiments:
# Design in all cases: species or system human, MV4-11 + K-562 + COLO205 + SK-N-BE2 + OVCAR-8
# [1] = system: RAF1; settings: read-out: apparent Kd; compound concentrations: 100 nM and 1000 nM (sheet 'Samples'), CATDS: 0.155550656381887; n = 1
# [2] = system: PHKG2; settings: read-out: apparent Kd; compound concentrations: 100 nM and 1000 nM (sheet 'Samples'), CATDS: 8.5402919050668602E-3; n = 1
# [3] = system: PRKACA; settings: read-out: apparent Kd; compound concentrations: 100 nM and 1000 nM (sheet 'Samples'), CATDS: 7.7130843989671599E-3; n = 1
# [4] = system: RPS6KB1; settings: read-out: apparent Kd; compound concentrations: 100 nM and 1000 nM (sheet 'Samples'), CATDS: 7.08215510279748E-2; n = 1
# [5] = system: MAP3K5; settings: read-out: apparent Kd; compound concentrations: 100 nM and 1000 nM (sheet 'Samples'), CATDS: 5.5720140806326597E-2; n = 1
# [6] = system: DCK; settings: read-out: apparent Kd, n = 1
# [7] = system: TUBB6; settings: read-out: apparent Kd, n = 1
# [8] = system: IRAK1; settings: read-out: apparent Kd, n = 1
# [9] = system: CDK12; settings: read-out: apparent Kd; compound concentrations:100 nM and 1000 nM (sheet 'Samples'); n = 1
# [10] = system: CDK13; settings: read-out: apparent Kd, n = 1
# [11] = system: MCM5; settings: read-out: apparent Kd; compound concentrations:100 nM and 1000 nM (sheet 'Samples'); n = 1
# [12] = system: SLC25A6;SLC25A4; settings: read-out: apparent Kd, n = 1
# [13] = system: CIT; settings: read-out: apparent Kd; compound concentrations:100 nM and 1000 nM (sheet 'Samples'); n = 1
# [14] = system: CSNK1G3; settings: read-out: apparent Kd; compound concentrations:100 nM and 1000 nM (sheet 'Samples'); n = 1
# [15] = system: DHCR24; settings: read-out: apparent Kd, n = 1
# [16] = system: PI4KA; settings: read-out: apparent Kd; compound concentrations:100 nM and 1000 nM (sheet 'Samples'); n = 1
# [17] = system: PKM; settings: read-out: apparent Kd, compound concentrations: 100 nM and 1000 nM (sheet 'Samples'), n = 1
# [18] = system: EPHA7; settings: read-out: apparent Kd; compound concentrations:100 nM and 1000 nM (sheet 'Samples'); n = 1
# [19] = system: PSMC3; settings: read-out: apparent Kd, n = 1
# [20] = system: CAMK2D; settings: read-out: apparent Kd, n = 1
# [21] = compound concentrations:100 nM and 1000 nM (sheet 'Samples')
smiles,measurement,setting,value
CCc1nc(-c2cccc(N(C)S(=O)(=O)c3ccccc3)c2)c(-c2ccnc(Nc3ccc(N4CCN(C(C)=O)CC4)nc3)n2)s1 [GSK1645895A],potency estimated from few doses,[1],1.42 µM
O=C1N=C(NCc2cccs2)SC1Cc1ccc2ncccc2c1 (centres unmarked) [RO4629078-000],potency estimated from few doses,[2],1.04 µM
same,potency estimated from few doses,[3],1.47 µM
O=C1N=C(NCCc2ccccc2F)S/C1=C\c1ccc2ncccc2c1 [RO4498483-000],potency estimated from few doses,[4],1.72 µM
CNC1=NC(=O)/C(=C/c2ccc3ncccc3c2)S1 [RO4595949-000],potency estimated from few doses,[5],1.24 µM
O=S(=O)(CCOCc1ccc(-c2ccc3ncnc(Nc4ccc(OCc5cccc(F)c5)c(Cl)c4)c3c2)o1)c1ccccc1 [GW615311X],potency estimated from few doses,"[6]; compound concentrations: 100 nM and 1000 nM (sheet 'Samples'), CATDS: 2.31641141582303E-2",2.11 µM
same,potency estimated from few doses,"[7]; compound concentrations: 100 nM and 1000 nM (sheet 'Samples'), CATDS: 2.6696132806602001E-2",1.5 µM
CNC(=O)c1ccccc1Nc1nc(Nc2cccc(CS(C)(=O)=O)c2)ncc1C.O=CO [GSK1520489A],potency estimated from few doses,"[8]; compound concentrations: 100 nM and 1000 nM (sheet 'Samples'), CATDS: 1.0270392688251299E-2",1.15 µM
N#Cc1cccc(Nc2nccc(-c3cnn4ncccc34)n2)c1 [GW778894X],potency estimated from few doses,[9],0.541 µM
same,potency estimated from few doses,[10]; [21],1.16 µM
same,potency estimated from few doses,[8]; [21],0.896 µM
Cn1cc(-c2cnc(N)c3c(-c4ccc5c(c4)CCN5C(=O)Cc4ccccc4)csc23)cn1 [GSK2593074A],potency estimated from few doses,[11],1.53 µM
O=S(=O)(c1ccc(-c2ccnc3[nH]ccc23)cc1)N1CCCC1 [GSK846226A],potency estimated from few doses,[12]; [21],2.02 µM
CC(=O)c1c(-c2ccncc2)[nH]c(-c2ccncc2)c1C [GW493036X],potency estimated from few doses,[13],0.173 µM
same,potency estimated from few doses,[14],0.842 µM
same,potency estimated from few doses,[15]; [21],1.24 µM
CNc1nccc(-c2c(-c3ccc(F)cc3)ncn2C2CCN(C)CC2)n1 [SB-222903],potency estimated from few doses,[13],0.67 µM
Nc1nc(N)c2nc(-c3ccccc3)[nH]c2n1 [SKF-12778],potency estimated from few doses,[14],1.18 µM
same,potency estimated from few doses,[6]; [21],1.72 µM
same,potency estimated from few doses,[11],2.16 µM
same,potency estimated from few doses,[16],1.4 µM
same,potency estimated from few doses,[7]; [21],1.77 µM
CN1CCN(Cc2ccc(-c3ccc4c(Nc5ccc(Oc6ccccn6)cc5)ccnc4c3)o2)CC1 [GW567140X],potency estimated from few doses,[17]; CATDS: 3.4326075880393901E-2,1.52 µM
COc1cc(F)c(F)c(F)c1C(=O)c1cnc(NC2CCN(S(C)(=O)=O)CC2)nc1N [RO4600703-000],potency estimated from few doses,[9],2.3 µM
Cc1[nH]nc2c1N=C(c1ccccc1Cl)c1cc([N+](=O)[O-])ccc1N2 [RO0274406-000],potency estimated from few doses,[17]; CATDS: 7.8896221929170104E-2,0.922 µM
NC(=O)c1cccnc1COc1cc(-c2ccc(N3CCOCC3)nc2)cc2ncccc12 [BI01125081],potency estimated from few doses,[18],1.5 µM
COc1ccc(C2=C(Nc3cccc(O)c3)C(=O)NC2=O)cc1 [SB-390766],potency estimated from few doses,[16],1.33 µM
Fc1cccc(COc2ccc(Nc3ncncc3C#Cc3ccccc3)cc2Cl)c1 [GW651576X],potency estimated from few doses,"[19]; compound concentrations: 100 nM and 1000 nM (sheet 'Samples'), CATDS: 4.80880541633023E-2",1.95 µM
COc1cccc(C2=C(c3cn(C)c4c(C)cccc34)C(=O)NC2=O)c1 [RO3301012-000],potency estimated from few doses,"[12]; compound concentrations: 100 nM and 1000 nM (sheet 'Samples'), CATDS: 9.9606855520270293E-2",1.85 µM
Cc1ccc(-n2nc(C(C)(C)C)cc2NC(=O)Nc2ccc(OCCN3CCOCC3)cc2)cc1 [BIRB0876BS],potency estimated from few doses,[18],1.83 µM
CCCCCNC(=O)[C@@H]1CCCN2C(=O)CC[C@H](NC(=O)[C@H](Cc3ccc(OP(=O)(O)O)cc3)NC(C)=O)C(=O)N12 [RO0324694-000],potency estimated from few doses,[19]; [21],1.91 µM
COc1ccc(-c2nn3ncccc3c2-c2ccnc(Nc3ccc4c(c3)OCCO4)n2)cc1 [GW827106X],potency estimated from few doses,"[10]; compound concentrations: 100 nM and 1000 nM (sheet 'Samples'), CATDS: 4.6663696277222499E-2",1.77 µM
Cn1cc(C2=C(c3ccccc3[N+](=O)[O-])C(=O)NC2=O)c2ccccc21 [RO0317753-000],potency estimated from few doses,"[20]; compound concentrations: 100 nM and 1000 nM (sheet 'Samples'), CATDS: 9.7402766920506798E-2",0.597 µM
COc1ccc(Nc2nccc(N3CCC(NC(=O)Nc4cccc(OC)c4)C3)n2)cc1 (centres unmarked) [GSK1379742A],potency estimated from few doses,"[15]; compound concentrations: 100 nM and 1000 nM (sheet 'Samples'), CATDS: 0.157459675408709",1.06 µM
Cl.Oc1ccc2ncnc(Nc3ccc(OCc4ccccc4)cc3)c2c1 [GI262866A],potency estimated from few doses,[20]; [21],0.388 µM
